# Several values for one entry are separate records, joined by “and”; a condition that tells them apart may be missing. Identical values can stand only once. Records with an inconclusive call do not appear. Activity calls are given as the source filed them. Rule for the calls: active = hit-call score of the fitted dose curve at least 0.9, where 1 is the maximum; inconclusive = response in the unintended direction; inactive = score below 0.9.
# Assays:
# [1] = target: human Serotonin, 5-Hydroxytryptamine Receptor 3 (5HT3), HTR3A (gene 3359) (UniProt P46098); assay: NVS_LGIC_h5HT3: NovaScreen (NVS) Ligand-Gated Ion Channel Assay for human Serotonin, 5-Hydroxytryptamine Receptor 3 (5HT3) (AID 2283325)
# Chain of human Serotonin, 5-Hydroxytryptamine Receptor 3 (5HT3), HTR3A (gene 3359) (P46098 whole entry, looked up): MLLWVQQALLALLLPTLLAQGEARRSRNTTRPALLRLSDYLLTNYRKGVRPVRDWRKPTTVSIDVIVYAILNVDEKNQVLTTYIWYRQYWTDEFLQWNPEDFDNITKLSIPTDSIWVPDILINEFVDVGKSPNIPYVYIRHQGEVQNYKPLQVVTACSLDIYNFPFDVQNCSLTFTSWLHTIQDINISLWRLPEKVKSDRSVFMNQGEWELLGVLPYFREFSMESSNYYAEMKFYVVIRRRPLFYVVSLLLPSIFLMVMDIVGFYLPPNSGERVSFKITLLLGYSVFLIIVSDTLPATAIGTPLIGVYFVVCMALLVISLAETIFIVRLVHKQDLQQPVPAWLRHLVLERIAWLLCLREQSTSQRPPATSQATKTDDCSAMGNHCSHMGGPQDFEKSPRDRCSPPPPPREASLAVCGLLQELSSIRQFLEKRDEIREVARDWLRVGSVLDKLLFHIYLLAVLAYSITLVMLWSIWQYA
# How it was run: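 Initially tested at 25 uM in duplicate, then up to 50 uM in concentration-response for actives, compounds competed with a radioligand for HEK293-derived human 5-HT3 receptor. Bound counts were measured by filtration and scintillation at 1 h; loss of signal versus DMSO.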
# [2] = target: bovine Gamma-Aminobutyric Acid Type A Receptor BDZ, alpha 1 site (GABARa1), GABRA1 (gene 780973) (UniProt P08219); assay: NVS_LGIC_bGABARa1: NovaScreen (NVS) Ligand-Gated Ion Channel Assay for bovine Gamma-Aminobutyric Acid Type A Receptor BDZ, alpha 1 site (GABARa1) (AID 2283321)
# Chain of bovine Gamma-Aminobutyric Acid Type A Receptor BDZ, alpha 1 site (GABARa1), GABRA1 (gene 780973) (P08219 whole entry, looked up): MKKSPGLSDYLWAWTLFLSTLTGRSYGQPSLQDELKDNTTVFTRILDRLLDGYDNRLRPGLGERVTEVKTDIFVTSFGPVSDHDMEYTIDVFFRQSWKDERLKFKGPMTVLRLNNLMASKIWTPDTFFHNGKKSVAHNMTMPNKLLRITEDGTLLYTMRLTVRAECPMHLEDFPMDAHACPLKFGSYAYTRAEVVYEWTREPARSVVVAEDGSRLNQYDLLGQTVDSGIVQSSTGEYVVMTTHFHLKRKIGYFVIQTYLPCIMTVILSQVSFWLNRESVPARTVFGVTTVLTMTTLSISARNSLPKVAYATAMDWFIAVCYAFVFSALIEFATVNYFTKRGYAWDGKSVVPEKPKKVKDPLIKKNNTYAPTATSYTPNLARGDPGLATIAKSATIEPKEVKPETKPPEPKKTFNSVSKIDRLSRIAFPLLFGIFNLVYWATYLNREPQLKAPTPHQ
# How it was run: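 Bovine cortex membrane preparation, benzodiazepine site on GABA-A alpha1; specific radioligand displacement read after 0.75 h by filtration and scintillation. Screen at 25 uM, then singleton titrations up to 50 uM; DMSO baseline.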
# [3] = target: bovine Gamma-Aminobutyric Acid Type A Receptor BDZ, alpha 5 site (GABARa5), GABRA5 (gene 523515) (UniProt Q08E50); assay: NVS_LGIC_bGABARa5: NovaScreen (NVS) Ligand-Gated Ion Channel Assay for bovine Gamma-Aminobutyric Acid Type A Receptor BDZ, alpha 5 site (GABARa5) (AID 2283323)
# Chain of bovine Gamma-Aminobutyric Acid Type A Receptor BDZ, alpha 5 site (GABARa5), GABRA5 (gene 523515) (Q08E50 whole entry, looked up): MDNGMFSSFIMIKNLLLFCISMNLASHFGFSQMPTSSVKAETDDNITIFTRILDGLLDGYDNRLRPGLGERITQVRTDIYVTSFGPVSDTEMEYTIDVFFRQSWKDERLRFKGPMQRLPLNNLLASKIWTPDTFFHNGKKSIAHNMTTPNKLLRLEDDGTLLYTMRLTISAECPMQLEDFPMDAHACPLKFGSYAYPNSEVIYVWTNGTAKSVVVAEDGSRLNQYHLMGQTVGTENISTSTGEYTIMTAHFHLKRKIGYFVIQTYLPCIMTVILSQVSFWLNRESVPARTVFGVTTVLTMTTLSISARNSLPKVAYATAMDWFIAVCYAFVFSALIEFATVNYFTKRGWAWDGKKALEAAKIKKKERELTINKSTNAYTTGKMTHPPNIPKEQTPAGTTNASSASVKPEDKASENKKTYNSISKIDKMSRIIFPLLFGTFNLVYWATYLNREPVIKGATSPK
# How it was run: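 Tested first in duplicate at a single 25 uM, with hits re-run in concentration series to a 50 uM maximum. Bovine hippocampal membranes; specific radioligand displacement measured by filter scintillation counting 1 hr post-dose.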
# [4] = target: rat Gamma-Aminobutyric Acid Type A Receptor, Non-Selective (GABAR-NonSelective), Gabra1 (gene 29705) (UniProt P62813); assay: NVS_LGIC_rGABAR_NonSelective: NovaScreen (NVS) Ligand-Gated Ion Channel Assay for rat Gamma-Aminobutyric Acid Type A Receptor, Non-Selective (GABAR-NonSelective) (AID 2283326)
# Chain of rat Gamma-Aminobutyric Acid Type A Receptor, Non-Selective (GABAR-NonSelective), Gabra1 (gene 29705) (P62813 whole entry, looked up): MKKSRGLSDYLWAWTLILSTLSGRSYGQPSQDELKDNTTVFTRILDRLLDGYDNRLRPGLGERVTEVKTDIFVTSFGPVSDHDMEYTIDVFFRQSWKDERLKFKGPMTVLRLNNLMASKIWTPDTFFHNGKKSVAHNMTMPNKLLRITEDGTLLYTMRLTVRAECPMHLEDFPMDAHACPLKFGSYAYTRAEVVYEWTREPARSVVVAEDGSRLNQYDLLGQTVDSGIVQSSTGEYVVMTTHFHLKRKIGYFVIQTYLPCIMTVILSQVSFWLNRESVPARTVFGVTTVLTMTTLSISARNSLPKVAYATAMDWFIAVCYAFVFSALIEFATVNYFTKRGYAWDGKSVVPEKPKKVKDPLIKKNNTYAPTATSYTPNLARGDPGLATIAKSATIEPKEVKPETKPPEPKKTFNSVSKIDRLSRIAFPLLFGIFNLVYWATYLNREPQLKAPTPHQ
# How it was run: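 Compounds were first screened in duplicate at 25 uM, with actives run as singleton concentration series (max 50 uM). Binding of a radioligand to rat whole-brain GABA-A preparation was measured by filtration and scintillation counting after 1 h, DMSO baseline.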
# [5] = target: bovine Gamma-Aminobutyric Acid Type A Receptor Agonist (GABAR Agonist), GABRA1 (gene 780973) (UniProt P08219); assay: NVS_LGIC_bGABAR_Agonist: NovaScreen (NVS) Ligand-Gated Ion Channel Assay for bovine Gamma-Aminobutyric Acid Type A Receptor Agonist (GABAR Agonist) (AID 2283338)
# Chain of bovine Gamma-Aminobutyric Acid Type A Receptor Agonist (GABAR Agonist), GABRA1 (gene 780973) (P08219 whole entry, looked up): as the sequence (P08219 whole entry, looked up) above
# How it was run: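 Radioligand binding to bovine cerebellar membranes in agonist format, read by filter-based scintillation counting after 1 h. Primary screen in duplicate at 25 uM, with actives followed in concentration series. Gain of signal versus DMSO.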
# [6] = target: rat Gamma-Aminobutyric Acid Type A Receptor BDZ, alpha 6 site (GABARa6), Gabra6 (gene 29708) (UniProt P30191); assay: NVS_LGIC_rGABARa6: NovaScreen (NVS) Ligand-Gated Ion Channel Assay for rat Gamma-Aminobutyric Acid Type A Receptor BDZ, alpha 6 site (GABARa6) (AID 2283339)
# How it was run: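 Actives from a 25 uM duplicate screen were retested in concentration series (max 50 uM). Specific radioligand displacement from rat cerebellar membranes was counted by filter-based scintillation at 1 h; DMSO served as baseline.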
# [7] = target: rat Thyrotropin Releasing Hormone Receptor (TRH), Trhr (gene 25570) (UniProt Q01717); assay: NVS_GPCR_rTRH: NovaScreen (NVS) G Protein-Coupled Receptor Assay for rat Thyrotropin Releasing Hormone Receptor (TRH) (AID 2283329);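 note: hit means lower bound tracer signal versus DMSO baseline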
# How it was run: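 Competitive radioligand binding on rat forebrain membrane preparations, with filtration and scintillation readout after 4 h. Primary testing in duplicate at 25 uM; actives confirmed in concentration-response. DMSO defined baseline.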
# [8] = target: human Androgen Receptor (AR), AR (gene 367) (UniProt P10275); assay: NVS_NR_hAR: NovaScreen (NVS) Nuclear Receptor Binding Assay for human Androgen Receptor (AR) (AID 2283332)
# Chain of human Androgen Receptor (AR), AR (gene 367) (P10275 whole entry, looked up): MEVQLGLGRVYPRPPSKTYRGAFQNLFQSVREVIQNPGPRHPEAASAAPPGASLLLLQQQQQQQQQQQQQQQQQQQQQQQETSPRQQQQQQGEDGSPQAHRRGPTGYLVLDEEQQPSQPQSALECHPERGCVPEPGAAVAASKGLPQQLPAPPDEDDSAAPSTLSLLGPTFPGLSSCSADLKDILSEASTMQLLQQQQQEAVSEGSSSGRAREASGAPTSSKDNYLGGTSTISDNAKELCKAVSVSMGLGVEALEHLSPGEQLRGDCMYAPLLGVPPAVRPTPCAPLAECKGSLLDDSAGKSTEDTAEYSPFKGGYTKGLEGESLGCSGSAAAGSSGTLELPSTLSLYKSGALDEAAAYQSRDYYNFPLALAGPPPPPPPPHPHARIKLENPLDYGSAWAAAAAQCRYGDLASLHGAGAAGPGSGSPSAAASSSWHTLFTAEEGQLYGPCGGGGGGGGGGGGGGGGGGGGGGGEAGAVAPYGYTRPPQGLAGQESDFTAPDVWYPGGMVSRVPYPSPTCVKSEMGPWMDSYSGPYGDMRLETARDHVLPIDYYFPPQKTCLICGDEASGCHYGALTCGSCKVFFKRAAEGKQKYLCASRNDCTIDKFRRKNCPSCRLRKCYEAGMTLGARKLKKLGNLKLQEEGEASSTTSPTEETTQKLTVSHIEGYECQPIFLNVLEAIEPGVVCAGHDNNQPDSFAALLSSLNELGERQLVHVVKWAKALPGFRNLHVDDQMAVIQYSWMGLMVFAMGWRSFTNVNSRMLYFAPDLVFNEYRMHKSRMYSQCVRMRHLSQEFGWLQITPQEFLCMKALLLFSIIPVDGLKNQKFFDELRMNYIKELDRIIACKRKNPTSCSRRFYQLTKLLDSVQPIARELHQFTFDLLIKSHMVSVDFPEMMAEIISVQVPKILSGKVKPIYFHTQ
# How it was run: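 LnCAP cell-free extract; radioligand displacement read by scintillation counting after 20 h. Primary screen single concentration 25 uM in duplicate, actives then run as concentration series; loss-of-signal fitted relative to DMSO baseline.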
# [9] = target: Small conductance calcium-activated potassium channel protein 1 (Rattus norvegicus) (UniProt P70606); assay: NVS_IC_rKCaCh: NovaScreen (NVS) Ion Channel Assay for rat Potassium Channel, Ca2+ Act., VI (KCaCh) (AID 2283336)
# Chain of Small conductance calcium-activated potassium channel protein 1 (Rattus norvegicus) (P70606 whole entry, looked up): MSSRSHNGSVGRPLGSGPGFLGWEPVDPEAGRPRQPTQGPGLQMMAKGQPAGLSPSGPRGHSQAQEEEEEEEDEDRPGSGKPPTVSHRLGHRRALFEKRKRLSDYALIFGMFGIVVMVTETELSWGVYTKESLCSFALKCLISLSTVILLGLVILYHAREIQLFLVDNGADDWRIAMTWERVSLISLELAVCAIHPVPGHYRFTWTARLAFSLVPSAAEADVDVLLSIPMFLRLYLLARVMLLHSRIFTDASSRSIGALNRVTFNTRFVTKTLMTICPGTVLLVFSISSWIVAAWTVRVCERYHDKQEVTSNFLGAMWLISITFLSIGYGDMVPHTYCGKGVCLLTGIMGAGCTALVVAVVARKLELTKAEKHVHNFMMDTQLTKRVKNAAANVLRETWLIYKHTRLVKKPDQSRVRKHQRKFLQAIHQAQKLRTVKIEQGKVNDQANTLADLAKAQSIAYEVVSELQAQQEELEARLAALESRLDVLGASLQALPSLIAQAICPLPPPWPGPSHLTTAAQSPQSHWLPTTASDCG
# How it was run: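 Filter-based scintillation counting of radioligand bound to rat forebrain membrane preparations, measured 1 h after compound addition. Primary screen used 25 uM in duplicate, with concentration-response follow-up; signal decrease relative to DMSO marks activity.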
# [10] = target: Sodium channel protein type 1 subunit alpha (Rattus norvegicus) (UniProt P04774); assay: NVS_IC_rNaCh_site2: NovaScreen (NVS) Ion Channel Assay for rat Sodium Channel, Site 2 (NaCh) (AID 2283322);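 note: hit means loss of radioligand binding signal relative to DMSO so AC50 marks displacement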
# How it was run: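 Initial duplicate single-point testing at 25 uM, followed by concentration-response runs for actives. Binding of radioligand to rat forebrain membranes quantified after 1 h via filter-based radiodetection.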
# [11] = test system: NCBI gene 24521; assay: NVS_IC_rKATPCh: NovaScreen (NVS) Ion Channel Assay for rat Potassium Channel, ATP-Sensitive (KATPCh) (AID 2283319)
# How it was run: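 Primary duplicate screen at 25 uM, then singleton concentration series to 50 uM maximum, in a rat cortex membrane radioligand displacement assay. Binding measured by filtration and scintillation 2 h post-dose; DMSO baseline.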
# [12] = NVS_IC_rCaDHPRCh_L: NovaScreen (NVS) Ion Channel Assay for rat Calcium Channel, Type L, Dihydropyridine Site (CaDHPRCh_L) (AID 2283320)
# How it was run: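 Rat cortex membrane preparation; dihydropyridine-site radioligand displacement read 1 h post-dose by filtration and scintillation. Primary single-point screen 25 uM in duplicate, then concentration series to 50 uM maximum; DMSO as negative control.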
# [13] = target: rat Glutamate, AMPA Site (AMPA), Gria1 (gene 50592) (UniProt P19490); assay: NVS_LGIC_rAMPA: NovaScreen (NVS) Ligand-Gated Ion Channel Assay for rat Glutamate, AMPA Site (AMPA) (AID 2283324)
# Chain of rat Glutamate, AMPA Site (AMPA), Gria1 (gene 50592) (P19490 whole entry, looked up): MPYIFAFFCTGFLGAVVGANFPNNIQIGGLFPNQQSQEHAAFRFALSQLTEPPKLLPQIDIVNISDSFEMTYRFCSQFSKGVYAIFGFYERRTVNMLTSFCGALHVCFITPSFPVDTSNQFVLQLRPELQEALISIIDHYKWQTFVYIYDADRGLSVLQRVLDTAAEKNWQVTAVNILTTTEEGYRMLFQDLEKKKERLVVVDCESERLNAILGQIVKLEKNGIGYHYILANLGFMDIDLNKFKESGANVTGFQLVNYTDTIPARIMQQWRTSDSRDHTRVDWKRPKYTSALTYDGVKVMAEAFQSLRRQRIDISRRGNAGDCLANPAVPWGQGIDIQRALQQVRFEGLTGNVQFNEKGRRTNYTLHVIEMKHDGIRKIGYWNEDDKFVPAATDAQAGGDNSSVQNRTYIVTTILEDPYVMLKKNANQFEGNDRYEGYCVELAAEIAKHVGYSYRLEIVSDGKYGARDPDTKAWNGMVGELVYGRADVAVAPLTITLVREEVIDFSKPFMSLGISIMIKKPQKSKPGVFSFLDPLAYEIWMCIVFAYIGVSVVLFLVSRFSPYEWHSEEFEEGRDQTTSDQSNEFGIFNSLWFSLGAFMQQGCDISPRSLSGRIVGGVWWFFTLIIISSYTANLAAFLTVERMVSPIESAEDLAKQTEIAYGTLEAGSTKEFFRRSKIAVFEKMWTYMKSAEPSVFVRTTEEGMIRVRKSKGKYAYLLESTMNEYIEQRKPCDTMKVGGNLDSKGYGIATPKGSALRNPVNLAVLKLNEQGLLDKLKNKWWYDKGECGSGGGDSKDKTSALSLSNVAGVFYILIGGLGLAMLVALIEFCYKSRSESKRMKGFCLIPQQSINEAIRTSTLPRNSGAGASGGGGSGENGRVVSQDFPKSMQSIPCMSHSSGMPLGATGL
# How it was run: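 Screening at 25 uM in duplicate preceded concentration series reaching 50 uM for qualifying compounds. Radioligand displacement on rat forebrain membranes, 1 h, filter-based scintillation readout; reduced binding relative to DMSO.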
# [14] = target: human Peripheral-type Benzodiazepine Receptor (PBR), TSPO (gene 706) (UniProt P30536); assay: NVS_MP_hPBR: NovaScreen (NVS) Membrane Protein Assay for human Peripheral-type Benzodiazepine Receptor (PBR) (AID 2283331);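 note: hits reduce radioligand binding relative to DMSO baseline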
# Chain of human Peripheral-type Benzodiazepine Receptor (PBR), TSPO (gene 706) (P30536 whole entry, looked up): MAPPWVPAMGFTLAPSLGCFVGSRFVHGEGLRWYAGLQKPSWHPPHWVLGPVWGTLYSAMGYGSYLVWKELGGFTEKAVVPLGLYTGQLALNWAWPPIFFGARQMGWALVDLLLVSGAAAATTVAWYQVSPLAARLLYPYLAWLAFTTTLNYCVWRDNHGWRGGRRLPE
# How it was run: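 Cell-free radioligand displacement, human colonic membranes, 1 h exposure. Filter radiodetection read-out. Single-concentration duplicates (25 uM), then concentration-response for actives; DMSO negative control.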
# [15] = NVS_IC_rCaBTZCHL: NovaScreen (NVS) Ion Channel Assay for Calcium Channel, Type L, Benzothiazepine Site (CaBTZCHL) (AID 2283337)
# How it was run: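 Rat cortical membrane preparation, cell-free. Radioligand displaced by test chemical; 1.5 h incubation; filtration, scintillation count. DMSO = negative control/baseline. Primary: duplicate, 25 uM; secondary: concentration series.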
# [16] = target: Voltage-gated inwardly rectifying potassium channel KCNH2 (Homo sapiens) (UniProt Q12809); assay: NVS_IC_hKhERGCh: NovaScreen (NVS) Ion Channel Assay for human Potassium Channel ERG (KhERGCh) (AID 2283333)
# How it was run: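 Membranes from CHO cells expressing human ERG; displacement of radioligand measured by filtration and scintillation after 0.75 h. Single-concentration duplicate screen at 25 uM, then concentration-response for actives; DMSO baseline.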
# [17] = target: rat Peripheral-type Benzodiazepine Receptor (PBR), Tspo (gene 24230) (UniProt P16257); assay: NVS_MP_rPBR: NovaScreen (NVS) Membrane Protein Assay for rat Peripheral-type Benzodiazepine Receptor (PBR) (AID 2283335)
# How it was run: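 Single-concentration duplicate screening at 25 uM preceded concentration-series retesting of actives. Binding of a specific radioligand to rat kidney membrane PBR was read by filtration radiodetection after 1 h, with plate-wise positive and negative controls.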
smiles,measurement,setting,value
CC(C)N(Cc1ccccc1)C(=O)C(C)(C)C,outcome,[1],inactive
CC(C)(O)c1cnn2c(-c3ccc(F)c(-c4c(F)cccc4C#N)c3)cnc2n1,outcome,[2],inactive
same,AC50,[3],0.00229 µM (active)
same,outcome,[4],inactive
same,outcome,[5],inactive
same,outcome,[6],inactive
C[C@]12C=CC3=C4CCC(=O)C=C4CC[C@H]3[C@@H]1CC[C@@H]2O,AC50,[2],20.5 µM (active)
same,AC50,[3],40.7 µM (active)
same,outcome,[7],inactive
same,AC50,[8],0.345 nM (active) and 9.04 nM (active)
same,outcome,[9],inactive
CCCCCOC(=O)c1ccccc1C(=O)OCCCCC,outcome,[10],inactive
O=[N+]([O-])c1ccc(Oc2ccc(Cl)cc2Cl)cc1,outcome,[11],inactive
[Cl-].[Cl-].[Hg+2],AC50,[11],27.6 µM (active)
same,AC50,[12],16.8 µM (active)
c1ccc(NNc2ccccc2)cc1,outcome,[13],inactive
O=C(Oc1ccc(Br)cc1)N1CCN2CCC1CC2,outcome,[11],inactive
same,outcome,[2],inactive
same,AC50,[10],8.18 µM (active)
same,AC50,[1],12.5 µM (active)
same,outcome,[9],inactive
same,AC50,[5],25 µM (active)
Clc1ccc(C(c2ccc(Cl)cc2)C(Cl)Cl)cc1,outcome,[11],inactive
CCCCCCCCn1sccc1=O,AC50,[12],18 µM (active)
same,AC50,[10],31.5 µM (active)
same,outcome,[13],inactive
same,AC50,[14],1.24 µM (active)
same,AC50,[15],34.2 µM (active)
ClCCOCCCl,AC50,[1],1.38 µM (active)
Cc1ccc([N+](=O)[O-])cc1,AC50,[11],4.96 µM (active)
CC(C)(C)C(O)(CCc1ccc(Cl)cc1)Cn1cncn1 (centres undefined),AC50,[10],25 µM (active)
same,outcome,[16],inactive
same,AC50,[17],6.45 µM (active)
same,AC50,[15],16 µM (active)

# Reference: PubChem BioAssay (EPA / NIEHS)
